From publication PMC5540273 (PLoS ONE, 2017)

Columns and labels:
Details in all cases: concentration: 1 μM, replicates: in singlicate; n = 1
HUNK = tested on: HUNK
ICK = tested on: ICK
IGF1R = tested on: IGF1R
IKK-alpha = tested on: T1, IKK-alpha
T1 construct: gene CHUK

IKK-beta = tested on: T2, IKK-beta
T2 construct: gene IKBKB

IKK-epsilon = tested on: T3, IKK-epsilon
T3 construct: gene IKBKE

INSRR = tested on: INSRR
INSR = tested on: INSR
IRAK1 = tested on: IRAK1
IRAK3 = tested on: IRAK3
IRAK4 = tested on: IRAK4
ITK = tested on: ITK
[1] = tested on: JAK1(JH1domain-catalytic)
[2] = tested on: JAK1(JH2domain-pseudokinase)
[3] = tested on: JAK2(JH1domain-catalytic)
[4] = tested on: JAK3(JH1domain-catalytic)
JNK1 = tested on: T4, JNK1
T4 construct: gene MAPK8

JNK2 = tested on: T5, JNK2
T5 construct: gene MAPK9

JNK3 = tested on: T6, JNK3
T6 construct: gene MAPK10

KIT-autoinhibited = tested on: KIT-autoinhibited
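Further: KINOMEscan kinase panel screen.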

Structure (SMILES)	%Inh (HUNK) [%]	%Inh (ICK) [%]	%Inh (IGF1R) [%]	%Inh (IKK-alpha) [%]	%Inh (IKK-beta) [%]	%Inh (IKK-epsilon) [%]	%Inh (INSRR) [%]	%Inh (INSR) [%]	%Inh (IRAK1) [%]	%Inh (IRAK3) [%]	%Inh (IRAK4) [%]	%Inh (ITK) [%]	%Inh [1] [%]	%Inh [2] [%]	%Inh [3] [%]	%Inh [4] [%]	%Inh (JNK1) [%]	%Inh (JNK2) [%]	%Inh (JNK3) [%]	%Inh (KIT-autoinhibited) [%]
Cn1ccc2ncnc(Oc3ccc(Nc4nc5ccccc5[nH]4)cc3)c21	0	0	0	0	0	0	17	0	0	0	0	3	8	0	0	0	0	0	0	0
Cn1ccc2ncnc(Oc3ccc(NC(=O)Nc4ccccc4)cc3)c21	0	0	0	5	0	17	0	14	7	0	17	0	0	39	2	21	22	0	0	57
Cc1c(Cn2ccn3c(=O)cc(N4CCOCC4)nc23)cccc1C(F)(F)F [GSK2289044]	29	0	0	0	0	3	0	0	0	4	0	5	83	0	0	0	3	6	3	0
Cc1nnc(-c2ccc3occ(-c4ccc(S(C)=O)cc4)c3c2)[nH]1 (centres unmarked)	0	0	0	26	20	0	0	4	0	66	0	13	3	90.4	11	22	3	26	45	11
Cc1cccc(-c2nc(Nc3cccc(C(N)=O)c3)c3ccccc3n2)n1 [GW876019]	44	0	4	0	0	0	0	0	14	10	4	8	0	78	12	15	0	0	0	10
COc1cc2nccc(Nc3ccc(NC(=O)c4ccc(C)cc4)c(O)c3)c2cc1OC.Cl [GW440132]	28	0	0	0	3	0	0	0	0	14	0	20	12	0	0	0	16	29	7	0
Cc1ccccc1-n1cnc2c(N)ncnc21 [SKF-97510]	1	0	0	0	0	0	0	0	0	0	0	1	5	0	0	0	0	0	0	0
Cc1cccc(-c2nc(-c3ccc(S(C)(=O)=O)cc3)sc2-c2ccnc(NCCc3ccccc3)c2)c1	0	0	15	0	8	0	3	7	17	0	9	0	2	4	8	0	0	0	0	0
Cc1cccc(-c2nc(Nc3ccncc3)c3ccccc3n2)n1 [GW855857]	0	0	0	0	0	0	0	7	0	21	0	24	0	74	0	0	0	6	21	0
Cc1ccc(NC(=O)Nc2cccc(Cl)c2)cc1-c1ccc(C(=O)Nc2ccncc2)cc1 [GSK1398468]	13	6	0	0	9	15	0	0	27	100	13	16	16	6	1	0	15	14	0	0
